Reference: PubChem BioAssay (EPA / NIEHS)
Active and inactive are the calls of the source. How the source made its calls: active means hit-call score of the fitted dose curve at least 0.9, where 1 is the maximum; inactive means score below 0.9.

Legend:
Conditions in all cases: mRNA level, 48 h; actives raise or lower the signal
[1] = read-out: Lipase C (LIPC), LIPC (gene 3990); experiment: LTEA_HepaRG_LIPC: Life Technologies and Expression Analysis (LTEA) Assay for Lipase C (LIPC) using HepaRG (AID 2283514)
In short: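 LIPC expression was quantified by qRT-PCR against three housekeeping genes (ACTB, GAPDH, POLR2A). Differentiated human HepaRG cells received eight half-log doses (top 100 uM, 0.5% DMSO) in duplicate for 48 h; fitting bidirectional relative to DMSO.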

[2] = read-out: Lipoprotein lipase (LPL), LPL (gene 4023); experiment: LTEA_HepaRG_LPL: Life Technologies and Expression Analysis (LTEA) Assay for Lipoprotein lipase (LPL) using HepaRG (AID 2283515)
In short: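 LPL transcript levels quantified by TaqMan qRT-PCR against three housekeeping genes after 48 h chemical treatment of HepaRG cells. Eight-point half-log series from 100 uM in 0.5% DMSO, tested in duplicate; bidirectional fitting versus vehicle.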

[3] = read-out: MicroRNA 122 (MIR122), gene 406906; experiment: LTEA_HepaRG_MIR122: Life Technologies and Expression Analysis (LTEA) Assay for MicroRNA 122 (MIR122) using HepaRG (AID 2283516); further: the transcript read is the microRNA miR-122
In short: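 Changes in transcript abundance, up or down relative to 0.5% DMSO vehicle, were scored after 48 h chemical treatment of HepaRG cells (maximum 100 uM). Quantification used TaqMan qRT-PCR normalized to housekeeping genes.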

[4] = read-out: matrix metalloproteinase-10 (MMP10), MMP10 (gene 4319); experiment: LTEA_HepaRG_MMP10: Life Technologies and Expression Analysis (LTEA) Assay for matrix metalloproteinase-10 (MMP10) using HepaRG (AID 2283517)
In short: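 Expression measured by TaqMan qRT-PCR with ACTB/GAPDH/POLR2A normalisation after 48 h chemical exposure of HepaRG cells. Eight half-log concentrations, top 100 uM, 0.5% DMSO vehicle, duplicates; gain or loss fitted against vehicle.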

MYC, MYC (gene 4609) = experiment: LTEA_HepaRG_MYC: Life Technologies and Expression Analysis (LTEA) Assay for MYC using HepaRG (AID 2283518)
In short: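 HepaRG, ~100,000 cells/well, collagen I; 48 h plating; serum-free induction medium; 48 h dosing, duplicate, 100 uM top, half-log, 0.5% DMSO; total RNA → qRT-PCR MYC; gain/loss fit vs DMSO.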

[5] = read-out: matrix metalloproteinase-3 (MMP3), MMP3 (gene 4314); experiment: LTEA_HepaRG_MMP3: Life Technologies and Expression Analysis (LTEA) Assay for matrix metalloproteinase-3 (MMP3) using HepaRG (AID 2283519)
In short: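 Fluidigm-based TaqMan qRT-PCR, normalized to ACTB, GAPDH and POLR2A and fitted bidirectionally versus 0.5% DMSO, measured transcript levels. Treatment: duplicate 48 h exposures of HepaRG cells, ~100,000/well, to eight half-log concentrations topping at 100 uM.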

[6] = read-out: Paternally Expressed 10 (PEG10), PEG10 (gene 23089); experiment: LTEA_HepaRG_PEG10: Life Technologies and Expression Analysis (LTEA) Assay for Paternally Expressed 10 (PEG10) using HepaRG (AID 2283520)
In short: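 After 48 h exposure of differentiated HepaRG cells (0.5% DMSO vehicle, eight concentrations up to 100 uM, duplicates), PEG10 mRNA was measured by TaqMan qRT-PCR. Values were normalised to endogenous control genes and analysed bidirectionally against vehicle.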

[7] = read-out: Nuclear factor NF-kappa-B p105 subunit (Homo sapiens) (UniProt P19838); experiment: LTEA_HepaRG_NFKB1: Life Technologies and Expression Analysis (LTEA) Assay for Nuclear Factor Kappa B Subunit 1 (NFKB1) using HepaRG (AID 2283521)
In short: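 Differentiated human HepaRG cells were exposed for 48 h in serum-free induction medium to eight concentrations (top 100 uM, half-log steps, 0.5% DMSO), in duplicate. NFKB1 mRNA was measured by TaqMan qRT-PCR, normalized to ACTB/GAPDH/POLR2A, and fitted bidirectionally against DMSO.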

[8] = read-out: Protein phosphatase 2A (PPP2R4), PTPA (gene 5524); experiment: LTEA_HepaRG_PPP2R4: Life Technologies and Expression Analysis (LTEA) Assay for Protein phosphatase 2A (PPP2R4) using HepaRG (AID 2283522)
In short: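 Using HepaRG cultures maintained in 0.5% DMSO, chemicals are tested 48 h at up to 100 uM in duplicate. Induction or suppression of PPP2R4 mRNA, measured by qRT-PCR, is fitted bidirectionally against the vehicle baseline.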

[9] = read-out: Phosphatase and tensin (PTEN), PTEN (gene 5728); experiment: LTEA_HepaRG_PTEN: Life Technologies and Expression Analysis (LTEA) Assay for Phosphatase and tensin (PTEN) using HepaRG (AID 2283523)
In short: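 Read-out: TaqMan qRT-PCR of PTEN transcript, normalized to three housekeeping genes, fitted in both directions against 0.5% DMSO. Differentiated human HepaRG cultures received chemicals for 48 h, eight-point half-log series topping at 100 uM.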

[10] = read-out: solute carrier (SLC22A1), SLC22A1 (gene 6580); experiment: LTEA_HepaRG_SLC22A1: Life Technologies and Expression Analysis (LTEA) Assay for solute carrier (SLC22A1) using HepaRG (AID 2283524)
In short: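 Transcript level of SLC22A1 quantified by qRT-PCR (normalized to three housekeeping genes) after 48 h chemical exposure of HepaRG cells, eight concentrations up to 100 µM, half-log steps, 0.5% DMSO vehicle. Gain or loss relative to DMSO fitted bidirectionally.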

[11] = read-out: Pyruvate Dehydrogenase Kinase 4 (PDK4), PDK4 (gene 5166); experiment: LTEA_HepaRG_PDK4: Life Technologies and Expression Analysis (LTEA) Assay for Pyruvate Dehydrogenase Kinase 4 (PDK4) using HepaRG (AID 2283525)
In short: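 Readout is qRT-PCR of PDK4 transcript, normalized to three housekeeping genes, with bidirectional fitting against 0.5% DMSO vehicle. Differentiated HepaRG cells were treated 48 h in serum-free induction medium, duplicate wells, eight-point half-log series topping at 100 uM.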

[12] = read-out: NAD(P)H dehydrogenase [quinone] 1 (NQO1), NQO1 (gene 1728); experiment: LTEA_HepaRG_NQO1: Life Technologies and Expression Analysis (LTEA) Assay for NAD(P)H dehydrogenase [quinone] 1 (NQO1) using HepaRG (AID 2283526)
In short: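 In this assay, gene expression is read by qRT-PCR after 48 h exposure of HepaRG cells to eight concentrations (max 100 uM, half-log) in 0.5% DMSO. Each chemical runs in duplicate, and activity is scored relative to vehicle.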

[13] = read-out: Nuclear factor erythroid 2-related factor 2 (Homo sapiens) (UniProt Q16236); experiment: LTEA_HepaRG_NFE2L2: Life Technologies and Expression Analysis (LTEA) Assay for Nuclear factor erythroid 2-related factor 2 (NFE2L2) Transcription Factor using HepaRG (AID 2283527);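 further: TaqMan qRT-PCR transcript level normalised to ACTB GAPDH and POLR2A housekeeping genes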
In short: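 NFE2L2 transcript level was read by qRT-PCR (housekeeping ACTB/GAPDH/POLR2A normalisation) after 48 h chemical treatment of HepaRG in serum-free induction medium. Duplicate 8-point half-log curves, top 100 uM, 0.5% DMSO vehicle; up- or down-regulation fitted against vehicle.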

[14] = read-out: succinate dehydrogenase complex iron sulfur subunit B (SDHB), SDHB (gene 6390); experiment: LTEA_HepaRG_SDHB: Life Technologies and Expression Analysis (LTEA) Assay for succinate dehydrogenase complex iron sulfur subunit B (SDHB) using HepaRG (AID 2283528)
In short: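 HepaRG, 48 h exposure, 8-pt half-log series from 100 uM in 0.5% DMSO, duplicates. Readout: SDHB mRNA by Fluidigm qRT-PCR vs housekeeping genes; bidirectional fit relative to DMSO.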

[15] = read-out: Signal transducer and activator of transcription 3 (Homo sapiens) (UniProt P40763); experiment: LTEA_HepaRG_STAT3: Life Technologies and Expression Analysis (LTEA) Assay for Signal transducer and activator of transcription (STAT3) using HepaRG (AID 2283529)
In short: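 STAT3 transcript quantified by qRT-PCR against three housekeeping genes (ACTB, GAPDH, POLR2A), fitted both directions relative to DMSO. HepaRG cultures exposed 48 h to eight half-log concentrations, top 100 uM, 0.5% DMSO, serum-free induction medium.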

[16] = read-out: solute carrier (SLCO1B1), SLCO1B1 (gene 10599); experiment: LTEA_HepaRG_SLCO1B1: Life Technologies and Expression Analysis (LTEA) Assay for solute carrier (SLCO1B1) using HepaRG (AID 2283530)
In short: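 HepaRG, serum-free induction medium, 48 h dosing, 8-pt half-log from 100 uM, 0.5% DMSO vehicle, duplicates. Readout: SLCO1B1 mRNA, qRT-PCR, ACTB/GAPDH/POLR2A normalization; up or down fit vs DMSO.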

[17] = read-out: sulfotransferase 2A1 (SULT2A1), SULT2A1 (gene 6822); experiment: LTEA_HepaRG_SULT2A1: Life Technologies and Expression Analysis (LTEA) Assay for sulfotransferase 2A1 (SULT2A1) using HepaRG (AID 2283531)
In short: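 Transcript levels of SULT2A1, quantified by qRT-PCR and normalized to three housekeeping genes, serve as the readout. Human HepaRG cultures receive test chemicals for 48 h at up to 100 uM in half-log steps, with 0.5% DMSO vehicle.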

Measured: outcome

Chain of Nuclear factor erythroid 2-related factor 2 (Homo sapiens) (Q16236 whole entry, looked up): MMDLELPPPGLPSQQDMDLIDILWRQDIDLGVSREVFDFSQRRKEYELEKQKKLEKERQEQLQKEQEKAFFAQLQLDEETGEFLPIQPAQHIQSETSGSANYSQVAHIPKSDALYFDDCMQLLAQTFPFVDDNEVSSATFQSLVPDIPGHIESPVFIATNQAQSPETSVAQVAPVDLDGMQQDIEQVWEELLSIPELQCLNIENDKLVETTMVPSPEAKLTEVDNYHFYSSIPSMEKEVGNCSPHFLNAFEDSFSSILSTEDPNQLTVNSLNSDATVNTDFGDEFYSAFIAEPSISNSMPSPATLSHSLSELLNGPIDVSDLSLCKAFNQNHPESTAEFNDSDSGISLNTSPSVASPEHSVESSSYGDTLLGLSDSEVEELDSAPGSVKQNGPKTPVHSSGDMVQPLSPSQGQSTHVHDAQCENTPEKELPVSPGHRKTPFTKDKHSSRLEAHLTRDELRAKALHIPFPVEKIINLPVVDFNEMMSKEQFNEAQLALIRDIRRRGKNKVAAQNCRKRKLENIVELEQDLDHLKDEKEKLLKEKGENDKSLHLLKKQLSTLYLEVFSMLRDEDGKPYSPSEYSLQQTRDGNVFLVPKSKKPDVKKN
Chain of Signal transducer and activator of transcription 3 (Homo sapiens) (P40763 whole entry, looked up): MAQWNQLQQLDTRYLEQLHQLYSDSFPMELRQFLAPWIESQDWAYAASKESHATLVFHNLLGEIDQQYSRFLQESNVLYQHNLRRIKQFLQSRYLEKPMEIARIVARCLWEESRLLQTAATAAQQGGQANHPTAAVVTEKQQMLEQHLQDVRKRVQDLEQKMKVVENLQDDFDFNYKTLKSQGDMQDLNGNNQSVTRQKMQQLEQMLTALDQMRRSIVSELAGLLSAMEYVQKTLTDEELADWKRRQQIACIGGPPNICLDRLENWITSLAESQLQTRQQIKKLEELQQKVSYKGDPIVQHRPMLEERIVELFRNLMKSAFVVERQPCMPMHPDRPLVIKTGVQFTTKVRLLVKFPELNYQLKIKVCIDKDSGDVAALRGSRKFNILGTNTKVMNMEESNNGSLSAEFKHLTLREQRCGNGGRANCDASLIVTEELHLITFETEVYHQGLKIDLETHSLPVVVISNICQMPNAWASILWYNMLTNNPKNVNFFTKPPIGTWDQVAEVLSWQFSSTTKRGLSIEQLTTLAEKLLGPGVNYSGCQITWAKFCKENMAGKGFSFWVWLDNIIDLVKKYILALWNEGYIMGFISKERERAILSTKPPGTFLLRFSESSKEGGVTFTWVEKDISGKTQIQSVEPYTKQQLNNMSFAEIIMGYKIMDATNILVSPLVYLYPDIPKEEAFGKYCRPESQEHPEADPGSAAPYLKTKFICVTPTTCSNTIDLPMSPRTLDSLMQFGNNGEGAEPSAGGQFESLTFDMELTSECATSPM
Chain of Nuclear factor NF-kappa-B p105 subunit (Homo sapiens) (P19838 whole entry, looked up): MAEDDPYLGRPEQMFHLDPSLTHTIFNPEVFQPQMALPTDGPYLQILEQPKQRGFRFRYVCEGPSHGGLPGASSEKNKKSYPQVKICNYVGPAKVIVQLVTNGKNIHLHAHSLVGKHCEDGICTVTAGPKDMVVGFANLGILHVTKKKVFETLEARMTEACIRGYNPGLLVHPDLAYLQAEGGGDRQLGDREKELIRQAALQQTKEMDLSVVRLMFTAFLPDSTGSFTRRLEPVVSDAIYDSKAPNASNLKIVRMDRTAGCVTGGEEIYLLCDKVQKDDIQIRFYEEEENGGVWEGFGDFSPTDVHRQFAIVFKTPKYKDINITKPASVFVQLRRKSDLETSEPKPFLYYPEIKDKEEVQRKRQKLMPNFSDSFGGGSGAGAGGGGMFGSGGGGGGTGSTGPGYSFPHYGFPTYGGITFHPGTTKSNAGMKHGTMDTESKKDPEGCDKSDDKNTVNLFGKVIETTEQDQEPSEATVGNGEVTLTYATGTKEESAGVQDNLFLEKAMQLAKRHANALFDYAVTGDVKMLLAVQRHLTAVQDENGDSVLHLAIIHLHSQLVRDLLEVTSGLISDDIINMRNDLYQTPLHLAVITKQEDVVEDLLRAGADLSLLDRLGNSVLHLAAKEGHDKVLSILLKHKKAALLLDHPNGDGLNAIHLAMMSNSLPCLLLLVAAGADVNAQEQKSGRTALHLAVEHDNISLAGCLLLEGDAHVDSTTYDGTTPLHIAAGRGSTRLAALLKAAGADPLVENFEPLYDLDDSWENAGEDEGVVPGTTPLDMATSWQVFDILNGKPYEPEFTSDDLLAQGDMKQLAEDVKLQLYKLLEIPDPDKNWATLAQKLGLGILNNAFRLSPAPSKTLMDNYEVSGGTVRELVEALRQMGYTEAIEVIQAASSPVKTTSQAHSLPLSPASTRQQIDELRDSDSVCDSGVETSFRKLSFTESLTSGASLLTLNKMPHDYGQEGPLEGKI

c1cc[n+]2c(c1)-c1cccc[n+]1CC2
inactive: [1] | [2] | [3] | [4] | MYC, MYC (gene 4609) | [5] | [6] | [7] | [8] | [9] | [10] | [11] | [12] | [13] | [14] | [15] | [16] | [17]
